Screens deposited in PubChem by National Center for Advancing Translational Sciences (NCATS).
Pf Dd2 inh: Plasmodium falciparum Dd2 growth inhibition; hit rate 4.3% among 120,000; P. falciparum Dd2 growth, SYBR Green, 72 h; AID 1347417; Potency, µM (top dose mostly 28.9 µM), for the others: at the top dose activity, negative = inhibition, hits mostly inhibitors; active = well fitted inhibition curve with a large enough effect;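 note: plate controls were DMSO vehicle for no effect and reference drug for full effect; nearly all actives have a fitted effect of over 65% in size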
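Readout: SYBR Green fluorescence, 485 nm excitation, 535 nm emission, after ~16 h lysis at 37C. Before that, Dd2-infected red cells (2.5% hematocrit) grew 72 h with compound, 29 uM top final concentration.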
Active calls of the source: *; [ ] = dose if it differs, or a comment. This is one part of a sample in which hits are shown more often than they occur. Potency is the fitted concentration of half-maximal effect.

Screening CCCCn1cc(S(=O)(=O)c2ccc(OC)cc2)c(=O)c2cc(F)c(F)cc21 returned Pf Dd2 inh 0.8%.
O=C1NCCCCCCN(C(=O)c2ccco2)[C@H]2C[C@H](c3nc(Cc4ccccc4)no3)C[C@@H]12 was read as Pf Dd2 inh 7.94µM*.
COc1ccc(NC(=O)NC[C@H]2C[C@@H]3CCN2C[C@@H]3CN2CCN(c3ncccn3)CC2)cc1 was read as Pf Dd2 inh inactive.
Screening CCOCC1(C)COc2ccc(C(=O)Nc3cccc(N(C)C)c3)cc2N1 (configuration not stated) returned Pf Dd2 inh 3.16µM*.
Screening Cc1ccc(CN2C(=O)C3(CCOCC3)CC2c2nnnn2C(C)(C)C)cc1 (configuration not stated) returned Pf Dd2 inh 38.3%.
CC(C)NC(=O)C[C@@H]1C[C@H]2O[C@H](CNC(=O)Nc3ccc(F)cc3)[C@@H](O)[C@H]2O1 was read as Pf Dd2 inh 6.0%[44.1 µM].
`CC(C)C[C@@H]1N[C@H](C(=O)NCc2ccccn2)Cc2cn(Cc3ccncc3)c3cccc1c23` gave Pf Dd2 inh -29.3%.
O[C@H]1[C@H](NCC2CCCCC2)[C@H]2CO[C@H](O2)[C@@H]1N1CCC(Cc2ccccc2)CC1 was read as Pf Dd2 inh 1.41µM*.
For COc1ccc(CNC(=O)CC2CCCN(c3cnn(CC4CC4)c(=O)c3)C2)cc1 (configuration not stated) the results were Pf Dd2 inh -16.2%.
Screening CC1=C[C@@H](CNC(=O)COCC(=O)O)[C@H](C(C)C)C[C@H]1Cc1nc2ccc(F)cc2[nH]1 returned Pf Dd2 inh 9.0%[44.1 µM].
`CN(C)C[C@@H]1CN(c2ncccn2)C[C@H]1NC(=O)c1ccc(Cl)cc1` gave Pf Dd2 inh -23.4%.
Screening COC1CCOC2(CCN(C(=O)c3ccoc3)CC2)C1 (configuration not stated) returned Pf Dd2 inh 27.0%.
For COc1cccc(N2C(=O)NC(=NC3CCCCC3)C23CCN(C(C)=O)C3)c1 (configuration not stated) the results were Pf Dd2 inh 15.7%.
Screening O=C(Cc1ccsc1)N1CCC(n2cc(-c3nc(C4CC4)no3)nn2)C1 (configuration not stated) returned Pf Dd2 inh inactive.
`COc1ccc(-c2nc(C)nc3c2CCN(Cc2cncs2)CC3)cc1` gave Pf Dd2 inh inactive.
CS(=O)(=O)c1ccc(CN2CCOC[C@H]2c2ncc(-c3ccc(Cl)s3)[nH]2)cc1 was read as Pf Dd2 inh inactive.
Screening O=C1CC(c2ccccc2)N(C(=O)c2cccs2)CCCCCN1 (configuration not stated) returned Pf Dd2 inh -7.1%.
`CCOc1ccc(NC(=O)c2c(NCc3cccnc3)sc3c2CCC(C)C3)cc1` (configuration not stated) gave Pf Dd2 inh inactive.
`CCCOC(=O)c1c(NC(=O)c2nc3ncccn3n2)sc(C(N)=O)c1C` gave Pf Dd2 inh 2.7%.
Screening CCN1CCN(C(=O)c2cc(-c3ccccc3)cn2C)CC1 returned Pf Dd2 inh 2.4%.
CC(C)CCNC(=O)c1cnc2n1CCN(Cc1ccccc1F)CC2 was read as Pf Dd2 inh -17.1%[44.1 µM].
Screening COc1ccc(-n2nc(C(=O)NCCc3ccc(OC)c(OC)c3)c3c4ccccc4n(C)c3c2=O)cc1Cl returned Pf Dd2 inh 2µM*.
Oc1ccccc1CN1CCOC[C@H]1c1ncc(-c2ccc(F)cc2F)[nH]1 was read as Pf Dd2 inh 3.16µM*.
`COc1ccc(-c2cc(-c3ccccc3)nc(SCC(=O)Nc3ccccc3F)c2C#N)cc1` gave Pf Dd2 inh 21.7%.
`Cn1cc(-c2cc(=O)c3ccnc(-c4cccc5[nH]ccc45)c3o2)cn1` gave Pf Dd2 inh inactive.
`CC(C)n1cc(CN2CCC(Oc3ccc(C(=O)NC4CCCC4)cc3Cl)CC2)cn1` gave Pf Dd2 inh -9.8%.
For CCc1cccc(-n2nnnc2N2CCN(C(=O)Nc3ccc(C)c(Cl)c3)CC2)c1 the results were Pf Dd2 inh -23.0%.
Screening CC1CCN(CC2CCCN(C(=O)COc3ccc(F)cc3)CC2)CC1 (configuration not stated) returned Pf Dd2 inh -29.9%.
For CCc1ccc(NC(=O)C2CCN(S(=O)(=O)c3c(C)noc3/C=C/c3cccs3)CC2)cc1 the results were Pf Dd2 inh 12.6µM*.
`CCS(=O)(=O)N1CCCCCCN(C)C(=O)CC1` gave Pf Dd2 inh 0.3%.
C=CCNC(=O)N[C@H]1[C@H](O)[C@@H](N2CCCC2)[C@@H]2OC[C@H]1O2 was read as Pf Dd2 inh -17.4%[44.1 µM].
COCCN1C(=O)c2ccccc2C(C(=O)NCc2ccccc2)C12CCCC2 (configuration not stated) was read as Pf Dd2 inh -14.5%.
For COCCNC(=O)c1ccc(OC)cc1OC1CCN(Cc2cccc3cccnc23)CC1 the results were Pf Dd2 inh inactive.
For O=c1[nH]c(N2CCOCC2)nc2c1CCN(Cc1ccc(C(F)(F)F)cc1)CC2 the results were Pf Dd2 inh 1.26µM*.
`Cc1cc(C)n(Cc2ccc(-c3nc(C)no3)cc2)n1` gave Pf Dd2 inh 4.1%.
Screening O=C(c1ccc2c(c1)OCO2)N1CCN2C(=O)NC[C@H]2C1 returned Pf Dd2 inh 17.9%[44.1 µM].
For COCc1nc(C2CC(Nc3ccnc4cc(Cl)ccc34)C2)cc(=O)[nH]1 (configuration not stated) the results were Pf Dd2 inh 2.51µM*.
For CN1C[C@H](O)C[C@H]1c1nnc2n1CCN(C(=O)c1ccoc1)CC2 the results were Pf Dd2 inh 20.1%.
Cc1cc(C)cc(NC(=O)Cn2nc3n(c2=O)CCCCC3)c1 was read as Pf Dd2 inh 2.3%.
CCOc1ccccc1CNC(=O)[C@H]1CN(C(C)C)C[C@H]1C(=O)O was read as Pf Dd2 inh 4.0%.
CCOC(=O)c1c(C)oc2nc(C)nc(NCc3ccccc3OC)c12 was read as Pf Dd2 inh 8.91µM*.
Screening CN(Cc1ccsc1)C1CCOc2ccccc21 (configuration not stated) returned Pf Dd2 inh -17.1%[44.1 µM].
Fc1ccc2nc(CO[C@H]3CN(Cc4ccncc4F)C[C@H]3F)[nH]c2c1 was read as Pf Dd2 inh -1.0%[44.1 µM].
`COc1ccc(Cc2nc3ccc(C(=O)NCCN4CCOCC4)cc3o2)cc1` gave Pf Dd2 inh -6.5%.
For COc1ccc(CN2CC[C@H](c3nnc(-c4ccco4)o3)C2)cc1 the results were Pf Dd2 inh inactive.
`Cc1cc(=O)n(CC(=O)Nc2ccc(Br)cc2)c(N2CCC(C)CC2)n1` gave Pf Dd2 inh -23.9%.
Screening Cn1ncc(N2CCC(NC(=O)CCC3CCCCC3)CC2)cc1=O returned Pf Dd2 inh 1.5%.
For C=Cc1ccc(Cn2c(C(=O)O)c(CNCc3ccccc3)c3ccc(OC)cc32)cc1 the results were Pf Dd2 inh 11.2µM*.
For O=C(c1ccncc1)N1CCCC(Cc2noc(-c3cnccn3)n2)C1 (configuration not stated) the results were Pf Dd2 inh 11.5%.
For N#Cc1cccc(CN2C[C@H](O)C[C@H]2c2nc(CS(=O)(=O)c3ccc(F)cc3)no2)c1 the results were Pf Dd2 inh inactive.
`CN1CCN(c2nc3c(c(=O)[nH]2)CCN(CC2CCCCC2)CC3)CC1` gave Pf Dd2 inh 16.9%[5.79 µM].
For Cc1c(/C=C(\C#N)C(=O)Nc2cccc(Cl)c2)c2ccccc2n1Cc1ccccc1Cl the results were Pf Dd2 inh 3.16µM*.
For CN(C)CCN1CC2(CCCN(C(=O)CCc3cc(=O)[nH]o3)C2)CCC1=O (configuration not stated) the results were Pf Dd2 inh -20.0%.
